Screen size: about 5,500 compounds; about 2,000 (36%) were called active. About 18% were inconclusive and are not listed. No stated cut-off is given here; in the data, active means normalized growth mostly below about 0.91 (no sharp cut-off); inconclusive means no clear call, values can overlap the other calls; inactive means mostly above about 0.92. Some of the results follow.
Test: chemical genetic growth profiling, strain panel (AID 1159580);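 further: tested at 20 µM; growth read once vehicle control cultures reached saturation at 30 °C; 1 = growth at the plate median or of vehicle wells; lower values mean less growth of the strain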
Conditions: S. cerevisiae deletion strains, growth OD

Measured: normalized growth

CC(/C=N\O)=N/Nc1ccccc1
active: locus YKL190W, strain CNB1, hits give low values 0.887 | locus YLR039C, strain RIC1, hits give low values 0.324 | locus YLR262C, strain YPT6, hits give low values 0.253 | locus YML094W, strain GIM5, hits give low values 0.841 | locus YOL006C, strain TOP1, hits give low values 0.527
inactive: locus YAL013W, strain DEP1, hits give low values 0.969 | locus YBR229C, strain ROT2, hits give low values 0.938 | locus YDL101C, strain DUN1, hits give low values 1.01 | locus YDL134C, strain PPH21, hits give low values 0.975 | locus YDR150W, strain NUM1, hits give low values 0.932 | locus YEL061C, strain CIN8, hits give low values 0.953 | locus YGR078C, strain PAC10, hits give low values 0.961 | locus YHR030C, strain SLT2, hits give low values 0.774 | locus YHR087W, strain rtc3, hits give low values 0.916 | locus YJR043C, strain POL32, hits give low values 0.974 | locus YJR075W, strain HOC1, hits give low values 0.954 | locus YLR058C, strain SHM2 (second series), hits give low values 0.979 | locus YLR085C, strain ARP6, hits give low values 0.793 | locus YMR219W, strain ESC1, hits give low values 0.955 | locus YMR263W, strain SAP30, hits give low values 0.967 | locus YNL153C, strain GIM3, hits give low values 0.973 | locus YNL298W, strain CLA4 (second series), hits give low values 0.923 | locus YNL322C, strain KRE1, hits give low values 1.01 | locus YNR030W, strain Alg12, hits give low values 0.951 | locus YPL055C, strain LGE1, hits give low values 1.05 | locus YPL241C, strain CIN2, hits give low values 0.907 | locus YPR135W, strain CTF4, hits give low values 0.889

— PubChem BioAssay AID1159580 (chemical genetic matrix, 2015)
